High-throughput results (PubChem)
SENP8 block-1 = inhibitors of human SENP8 protease. Q96LD8. recombinant SENP8, Nedd8 substrate fluorescence. inhibition, % at 20 µM. hit rate 0.64% among 360,000. AID 602440; in the data active = inhibition mostly above about 40%, no sharp cut-off; inactive = mostly below about 27%
SENP6 inh = blocks the human protease SENP6. Q9GZR1. Recombinant SENP6 catalytic domain, aminoluciferin luminescence. inhibition, % at 10 µM. hit rate 1.8% among 330,000. AID 2599;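 active = inhibition above about 50% at the single tested dose, limit read from the data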
Target sequence (Q9GZR1 628-1112 limits assumed): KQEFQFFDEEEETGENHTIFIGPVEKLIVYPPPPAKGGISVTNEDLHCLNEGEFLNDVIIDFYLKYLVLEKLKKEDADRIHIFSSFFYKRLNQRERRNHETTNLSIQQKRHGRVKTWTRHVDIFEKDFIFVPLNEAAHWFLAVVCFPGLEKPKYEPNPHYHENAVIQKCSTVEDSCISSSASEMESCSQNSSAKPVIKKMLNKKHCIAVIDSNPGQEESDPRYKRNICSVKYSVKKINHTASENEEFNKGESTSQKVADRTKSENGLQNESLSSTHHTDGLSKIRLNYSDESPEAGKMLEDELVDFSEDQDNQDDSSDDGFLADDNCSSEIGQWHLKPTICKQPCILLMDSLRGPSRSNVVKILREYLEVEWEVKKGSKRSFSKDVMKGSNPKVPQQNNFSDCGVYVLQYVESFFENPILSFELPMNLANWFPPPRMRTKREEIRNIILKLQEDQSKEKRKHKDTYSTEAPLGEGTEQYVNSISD
Platelet DG rel = platelet dense granule release activity; human platelet-rich plasma, SFLLRN dense granule ATP release, luminescence; inhibition, %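 (compounds screened at 7.5 µM in platelet-rich plasma)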; hit rate 0.22% among 300,000; AID 1663;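 active = mean replicate score, as percent of positive control, at or above 50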
SENP8 block-2 = SENP8 protease inhibition; Q96LD8; purified SENP8, Z-RLRGG-aminoluciferin cleavage, luminescence; inhibition, % at 10 µM; hit rate 1.2% among 330,000; AID 2540; in the data active = inhibition above about 50%
SENP7 block = blocks the human protease SENP7; recombinant SENP7, Z-RLRGG-aminoluciferin luminescence, 40 min; AID 434973; inhibition, % at 5 µM; hit rate 1.5% among 330,000;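 active = inhibition above about 50% at the single test dose, limit read from the data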
Numbers stand for hits; i = inactive; nt = no result shown. A selection: hits, their analogues and other compounds. The true share with any hit is near 2.4%.

SMILES | SENP8 block-1 | SENP6 inh | Platelet DG rel | SENP8 block-2 | SENP7 block
Cc1cc(OCc2nnc(SC(C)C(=O)O)n2-c2ccccc2)ccc1Cl (configuration not stated) | i | i | i | i | i
Oc1ccccc1N=Nc1nc(-c2ccccc2)c(-c2ccccc2)[nH]1 | 51 | i | i | i | i
CN(C1=C(N2CCCCC2)C(=O)c2ccccc2C1=O)c1ccccc1 | 49 | i | i | i | i
CCOc1ccc2nc(SCC(=O)NC3CCCCC3)[nH]c2c1 | i | i | i | i | i
O=C1C=C(c2ccccc2)C(=O)N1Nc1ccccc1 | i | i | 61 | i | i
CC(=O)NNC(=S)Nc1cc(S(=O)(=O)N(C)C)ccc1C | i | i | i | i | i
CCOC(=O)C1CCN(C=Nc2cc(C)on2)CC1 | i | i | 56.7 | i | i
O=C(Nc1nc2ccccc2[nH]1)c1ccc([N+](=O)[O-])cc1 | i | i | i | i | 84.9
COc1cc([N+](=O)[O-])cc(/C=N/NC(=O)C(C)Nc2ccccc2C)c1O (configuration not stated) | 41 | i | i | i | i
CC(=O)Nc1cc2c(cc1[N+](=O)[O-])OCCO2 | i | i | i | i | i
COC(=O)c1cccc(NC(=O)c2ccccc2)c1 | i | i | i | i | i
[O-][N+]1=c2ccc(Nc3ccccc3)cc2=NC12CCCCC2 | 86.5 | nt | i | nt | nt
Cc1ccc(N2CC(C(=O)OCC(=O)Nc3ccc(Cl)cc3)CC2=O)cc1 (configuration not stated) | i | i | nt | i | i
CC1CCC2(CC1)NC(=O)N(CC(=O)N1CCN(S(=O)(=O)c3ccc4c(c3)CCC4)CC1)C2=O (configuration not stated) | i | i | nt | i | i
Cc1cc(Cl)ccc1OCC(=O)OCC(=O)Nc1ccc(Cl)cn1 | i | nt | nt | nt | nt
CC1CC(=O)N(c2ccc(NCCc3ccccc3)c([N+](=O)[O-])c2)C1=O (configuration not stated) | i | i | i | i | i
O=C(NCc1ccccc1)C(=O)Nc1cccc(C(=O)O)c1 | i | 92.8 | i | 83.6 | 93.0
CCn1cc(C2=NC(C(C)C)CO2)c2ccccc21 (configuration not stated) | i | i | i | i | i
COc1ccccc1C(=O)NCCC(=O)Nc1nc2ccccc2[nH]1 | i | i | i | i | i
Nc1cc2sc(-c3ccc(C(=O)O)cc3)nc2cc1Cl | i | 97.2 | 76.9 | 97.7 | 100.4
CCS(=O)(=O)Nc1cc2c3c(c1)CCC(=O)N3CCC2 | i | i | i | i | i
CN(C)c1ccc(N=Nc2ccccc2C(=O)OCC(=O)NCC2CCCCC2)cc1 | 50 | i | i | i | i
CC(=O)c1cccc(NC(=O)c2ccc(CN3CCc4ccccc4C3)cc2)c1 | i | i | i | i | i
O=C(O)Cn1c(CC(=O)N2CCCC2)nc2ccccc21 | i | i | i | i | i
COc1cccc(NC(=S)Nc2cccc3ccccc23)c1 | i | 88.8 | i | 87.9 | i
SMILES | SENP8 block-1 | SENP6 inh | Platelet DG rel | SENP8 block-2 | SENP7 block
COc1ccc2ccccc2c1C1CC(=O)N2CN(Cc3ccco3)CSC2=C1C#N (configuration not stated) | 45 | i | i | i | i
CCOc1ccc(NC(=O)Nc2cccc(C(=O)O)c2)cc1 | i | 99.1 | i | 96.7 | 98.7
O=S1(=O)CCN(Cc2csc(-c3cccs3)n2)CC1 | i | i | 52.5 | i | i
O=C(O)C(c1ccccc1)C(c1ccccc1)c1ccccc1 (configuration not stated) | i | i | i | i | i
O=C(NCc1ccccc1)C(c1ccc(C(F)(F)F)cc1)n1c(=O)c(-c2ccco2)nc2ccccc21 (configuration not stated) | i | nt | nt | nt | nt
CCOC(=O)c1nc2c(ccc3ccccc32)cc1C | i | i | i | i | i
CO/N=C/C(=N\Nc1ccc(OC)cc1)C(=O)c1ccc(OC)cc1 | 51 | i | i | i | i
O=C(O)c1ccc(-n2[nH]c3c(c2=O)CCCC3)cc1 | i | i | i | i | i
O=C(O)c1ccccc1C(=O)c1cccs1 | i | i | i | i | i
CCS(=O)(=O)c1ccc2oc(Nc3ccccc3Br)nc2c1 | i | 92 | i | 87 | 95
NC(=S)N=Nc1c(O)n(CCCl)c2ccc(Br)cc12 | 50 | i | i | i | i
Oc1ccc(NCc2ccccc2OCc2ccccc2)cc1 | 62 | i | i | i | i
O=C(Cn1nnc(-c2ccccc2)n1)N/N=C/c1cccc([N+](=O)[O-])c1O | 27 | i | i | i | i
C[C@@H]1CN([C@H](C)CO)C(=O)CCCn2nncc2CO[C@@H]1CN(C)S(=O)(=O)c1cccs1 | i | nt | nt | nt | nt
NNc1nc(-c2ccccc2)cs1 | i | i | i | i | i
Cc1csc(NC(=O)c2ccc(C(=O)Nc3nc(C)cs3)cc2)n1 | nt | i | i | i | i
